# Publication PMC7862700, “An all-to-all approach to the identification of sequence-specific readers for epigenetic DNA modifications on cytosine”
# Assays:
# Experiment in all cases: DAPPL (digital affinity profiling via proximity ligation, sequencing); 10 mM Tris-HCl pH 7.5, 50 mM NaCl, 1 mM DTT, 4% glycerol, room temperature, 30 min; GST-TFs on glutathione beads, 16-mer random dsDNA library, 0.1% formaldehyde crosslink after washing; high values mean tight binding
# FEV = target: T1, FEV (Homo sapiens, UniProt Q99581 1-238); conditions: protein: recombinant; tags: N-terminal GST; dsDNA, one strand shown
# T1 sequence: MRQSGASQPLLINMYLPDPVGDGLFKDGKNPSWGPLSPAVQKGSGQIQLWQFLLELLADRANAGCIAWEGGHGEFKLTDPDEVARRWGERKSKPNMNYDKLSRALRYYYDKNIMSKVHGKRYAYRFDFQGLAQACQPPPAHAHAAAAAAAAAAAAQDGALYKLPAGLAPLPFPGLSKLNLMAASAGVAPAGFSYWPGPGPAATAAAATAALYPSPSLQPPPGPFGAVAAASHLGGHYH
# Method in brief: (§1)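 Binding signal is each hexamer's read frequency for a factor divided by its frequency in the tag-only sample. The factors were GST-fused human transcription factors from yeast, captured on glutathione beads, DNA-barcoded and pooled with that sample. Pools were incubated with 200 nmole of a random double-stranded 16-mer DNA library in Tris/NaCl/DTT/glycerol buffer at room temperature for 30 min, then washed, crosslinked with 0.1% formaldehyde, proximity-ligated with BsaI/T4 ligase (1 h, 37 °C), PCR-amplified and sequenced on an Illumina NextSeq500.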
# ETV5 = ETV5 (Homo sapiens, UniProt P41161 1-510); conditions: protein: recombinant; tags: N-terminal GST; dsDNA, one strand shown
# Chain of ETV5 (P41161 whole entry): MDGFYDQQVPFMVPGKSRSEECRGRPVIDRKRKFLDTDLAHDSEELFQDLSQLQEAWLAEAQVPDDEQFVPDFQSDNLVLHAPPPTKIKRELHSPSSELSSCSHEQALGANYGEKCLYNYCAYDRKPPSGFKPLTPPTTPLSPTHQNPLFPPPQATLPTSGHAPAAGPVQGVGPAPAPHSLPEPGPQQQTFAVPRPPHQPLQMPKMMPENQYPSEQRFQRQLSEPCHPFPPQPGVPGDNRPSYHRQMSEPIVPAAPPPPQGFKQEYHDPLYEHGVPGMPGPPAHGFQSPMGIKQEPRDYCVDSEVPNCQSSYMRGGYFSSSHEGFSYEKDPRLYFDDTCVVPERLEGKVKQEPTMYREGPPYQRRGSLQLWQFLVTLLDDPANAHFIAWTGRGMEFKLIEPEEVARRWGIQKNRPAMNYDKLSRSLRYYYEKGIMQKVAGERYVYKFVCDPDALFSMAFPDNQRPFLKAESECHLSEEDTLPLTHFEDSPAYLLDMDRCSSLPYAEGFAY
# Method in brief: as §1
# HSF1 = HSF1 (Homo sapiens, UniProt Q00613 1-529); conditions: protein: recombinant; tags: N-terminal GST; chain copies: 3; dsDNA, one strand shown
# Chain of HSF1 (Q00613 whole entry): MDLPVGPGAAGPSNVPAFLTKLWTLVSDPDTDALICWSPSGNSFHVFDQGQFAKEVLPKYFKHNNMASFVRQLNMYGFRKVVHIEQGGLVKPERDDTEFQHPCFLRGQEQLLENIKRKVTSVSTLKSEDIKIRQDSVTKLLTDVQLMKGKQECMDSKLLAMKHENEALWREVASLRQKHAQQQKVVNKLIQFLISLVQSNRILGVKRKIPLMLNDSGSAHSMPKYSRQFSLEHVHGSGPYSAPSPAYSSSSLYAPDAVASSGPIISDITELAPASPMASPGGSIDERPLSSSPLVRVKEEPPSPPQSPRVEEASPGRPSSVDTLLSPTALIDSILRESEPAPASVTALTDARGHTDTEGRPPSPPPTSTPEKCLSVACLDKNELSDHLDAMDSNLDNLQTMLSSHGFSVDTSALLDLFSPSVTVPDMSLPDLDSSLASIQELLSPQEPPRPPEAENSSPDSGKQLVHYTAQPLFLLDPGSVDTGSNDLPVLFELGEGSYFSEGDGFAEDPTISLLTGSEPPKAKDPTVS
# Method in brief: as §1
# SPIC = target: T2, SPIC (Homo sapiens, UniProt Q8N5J4 1-248); conditions: protein: recombinant; tags: N-terminal GST; dsDNA, one strand shown
# T2 sequence: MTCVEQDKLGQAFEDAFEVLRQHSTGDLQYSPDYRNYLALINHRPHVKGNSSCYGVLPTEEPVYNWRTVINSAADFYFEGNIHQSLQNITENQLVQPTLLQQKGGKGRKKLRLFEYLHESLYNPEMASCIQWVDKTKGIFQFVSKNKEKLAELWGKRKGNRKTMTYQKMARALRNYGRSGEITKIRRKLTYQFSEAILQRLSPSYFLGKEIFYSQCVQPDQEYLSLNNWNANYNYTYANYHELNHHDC
# Method in brief: as §1
# ELF4 = ELF4 (Homo sapiens, UniProt Q99607 1-663); conditions: protein: recombinant; tags: N-terminal GST; dsDNA, one strand shown
# Chain of ELF4 (Q99607 whole entry): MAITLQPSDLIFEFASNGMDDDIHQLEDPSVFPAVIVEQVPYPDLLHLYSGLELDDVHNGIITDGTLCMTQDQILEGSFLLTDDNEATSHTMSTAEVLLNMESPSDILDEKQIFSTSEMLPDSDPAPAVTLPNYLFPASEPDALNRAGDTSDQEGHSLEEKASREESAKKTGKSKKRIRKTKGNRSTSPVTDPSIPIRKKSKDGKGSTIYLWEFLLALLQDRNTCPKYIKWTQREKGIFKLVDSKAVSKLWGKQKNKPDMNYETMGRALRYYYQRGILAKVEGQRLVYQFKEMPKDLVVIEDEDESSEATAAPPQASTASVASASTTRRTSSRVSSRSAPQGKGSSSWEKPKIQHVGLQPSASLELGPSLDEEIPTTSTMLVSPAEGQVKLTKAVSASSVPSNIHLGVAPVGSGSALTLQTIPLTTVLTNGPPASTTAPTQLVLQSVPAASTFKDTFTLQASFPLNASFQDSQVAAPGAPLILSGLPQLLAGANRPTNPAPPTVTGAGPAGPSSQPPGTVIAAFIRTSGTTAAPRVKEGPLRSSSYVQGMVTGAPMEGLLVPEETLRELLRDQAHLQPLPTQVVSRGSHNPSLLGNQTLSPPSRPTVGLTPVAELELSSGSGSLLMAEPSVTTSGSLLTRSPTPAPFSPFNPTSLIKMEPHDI
# Method in brief: as §1
# ELK4 = target: T3, ELK4 (Homo sapiens, UniProt P28324-2 1-405); conditions: protein: recombinant; tags: N-terminal GST; dsDNA, one strand shown
# T3 sequence: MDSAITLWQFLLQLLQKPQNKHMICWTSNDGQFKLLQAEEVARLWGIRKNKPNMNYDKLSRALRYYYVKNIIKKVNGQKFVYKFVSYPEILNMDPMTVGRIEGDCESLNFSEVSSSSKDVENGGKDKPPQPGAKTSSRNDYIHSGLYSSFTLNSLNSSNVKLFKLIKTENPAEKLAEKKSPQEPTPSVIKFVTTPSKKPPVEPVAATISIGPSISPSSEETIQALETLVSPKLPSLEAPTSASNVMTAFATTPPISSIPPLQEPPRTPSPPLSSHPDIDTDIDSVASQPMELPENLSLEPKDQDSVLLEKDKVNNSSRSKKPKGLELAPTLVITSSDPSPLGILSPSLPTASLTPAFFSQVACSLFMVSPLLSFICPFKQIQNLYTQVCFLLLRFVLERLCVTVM
# Method in brief: as §1
# ETV2 = target: T4, ETV2 (Homo sapiens, UniProt O00321 1-342); conditions: protein: recombinant; tags: N-terminal GST; dsDNA, one strand shown
# T4 sequence: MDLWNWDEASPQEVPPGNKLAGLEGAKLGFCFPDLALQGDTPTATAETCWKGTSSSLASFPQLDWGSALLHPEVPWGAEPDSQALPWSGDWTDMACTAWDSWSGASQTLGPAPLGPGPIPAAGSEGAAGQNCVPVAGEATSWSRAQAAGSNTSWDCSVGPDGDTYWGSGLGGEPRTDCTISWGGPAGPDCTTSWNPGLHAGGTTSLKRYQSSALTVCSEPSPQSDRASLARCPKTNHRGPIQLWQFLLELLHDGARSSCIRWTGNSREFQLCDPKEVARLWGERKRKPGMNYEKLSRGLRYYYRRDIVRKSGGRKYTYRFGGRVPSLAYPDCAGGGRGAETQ
# Method in brief: as §1
# ELF3 = target: T5, ELF3 (Homo sapiens, UniProt P78545 1-371); conditions: protein: recombinant; tags: N-terminal GST; dsDNA, one strand shown
# T5 sequence: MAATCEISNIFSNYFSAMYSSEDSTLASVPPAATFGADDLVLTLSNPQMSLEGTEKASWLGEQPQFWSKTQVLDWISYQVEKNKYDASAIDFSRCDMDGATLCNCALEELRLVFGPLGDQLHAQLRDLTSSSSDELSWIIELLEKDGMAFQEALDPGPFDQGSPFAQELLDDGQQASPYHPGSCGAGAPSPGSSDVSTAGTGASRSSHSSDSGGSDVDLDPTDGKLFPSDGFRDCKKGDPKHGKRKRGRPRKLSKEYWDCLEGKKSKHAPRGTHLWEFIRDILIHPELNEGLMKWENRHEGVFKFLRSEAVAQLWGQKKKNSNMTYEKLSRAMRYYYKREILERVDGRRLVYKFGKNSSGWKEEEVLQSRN
# Method in brief: as §1
# CRX = CRX (Homo sapiens, UniProt O43186 1-299); conditions: protein: recombinant; tags: N-terminal GST; dsDNA, one strand shown
# Chain of CRX (O43186 whole entry): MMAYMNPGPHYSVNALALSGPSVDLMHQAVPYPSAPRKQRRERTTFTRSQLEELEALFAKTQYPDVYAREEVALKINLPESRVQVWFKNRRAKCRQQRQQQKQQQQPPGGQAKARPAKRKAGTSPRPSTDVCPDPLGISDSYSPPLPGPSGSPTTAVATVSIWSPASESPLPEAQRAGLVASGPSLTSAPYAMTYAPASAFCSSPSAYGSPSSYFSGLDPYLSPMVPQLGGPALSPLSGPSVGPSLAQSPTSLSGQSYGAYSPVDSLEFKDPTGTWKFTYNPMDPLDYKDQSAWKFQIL
# Method in brief: as §1
# ETV1 = ETV1 (Homo sapiens, UniProt P50549 1-477); conditions: protein: recombinant; tags: N-terminal GST; dsDNA, one strand shown
# Chain of ETV1 (P50549 whole entry): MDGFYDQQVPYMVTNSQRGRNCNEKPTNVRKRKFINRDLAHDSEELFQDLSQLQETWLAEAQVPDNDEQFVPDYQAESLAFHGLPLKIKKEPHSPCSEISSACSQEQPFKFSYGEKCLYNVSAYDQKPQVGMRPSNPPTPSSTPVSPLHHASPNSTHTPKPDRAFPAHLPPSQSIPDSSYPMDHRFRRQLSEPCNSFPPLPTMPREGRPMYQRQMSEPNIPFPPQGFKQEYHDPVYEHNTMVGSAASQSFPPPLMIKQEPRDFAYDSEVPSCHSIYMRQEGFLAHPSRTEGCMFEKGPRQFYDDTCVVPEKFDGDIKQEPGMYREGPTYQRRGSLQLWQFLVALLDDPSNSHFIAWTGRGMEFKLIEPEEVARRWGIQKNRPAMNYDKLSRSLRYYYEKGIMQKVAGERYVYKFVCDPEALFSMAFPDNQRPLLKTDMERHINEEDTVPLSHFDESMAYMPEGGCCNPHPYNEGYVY
# Method in brief: as §1
# ERF = target: T6, ERF (Homo sapiens, UniProt P50548 1-548); conditions: protein: recombinant; tags: N-terminal GST; dsDNA, one strand shown
# T6 sequence: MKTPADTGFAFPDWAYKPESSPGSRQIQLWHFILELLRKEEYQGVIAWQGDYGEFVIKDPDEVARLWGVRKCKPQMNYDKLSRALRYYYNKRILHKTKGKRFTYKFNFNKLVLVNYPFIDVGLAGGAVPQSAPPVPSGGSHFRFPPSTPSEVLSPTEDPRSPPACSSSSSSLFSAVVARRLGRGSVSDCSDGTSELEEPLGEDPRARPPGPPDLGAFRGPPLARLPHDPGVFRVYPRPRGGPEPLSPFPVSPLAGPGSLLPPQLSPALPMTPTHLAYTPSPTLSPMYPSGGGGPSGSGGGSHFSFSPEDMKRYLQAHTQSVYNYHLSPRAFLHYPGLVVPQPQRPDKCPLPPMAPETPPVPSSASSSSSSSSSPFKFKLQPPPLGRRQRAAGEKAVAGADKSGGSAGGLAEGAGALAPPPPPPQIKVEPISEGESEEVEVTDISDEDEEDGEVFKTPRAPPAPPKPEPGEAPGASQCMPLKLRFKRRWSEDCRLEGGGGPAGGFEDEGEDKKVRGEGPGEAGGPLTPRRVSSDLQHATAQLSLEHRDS
# Method in brief: as §1
# ETV3L = target: T7, ETV3L (Homo sapiens, UniProt Q6ZN32 1-361); conditions: protein: recombinant; tags: N-terminal GST; dsDNA, one strand shown
# T7 sequence: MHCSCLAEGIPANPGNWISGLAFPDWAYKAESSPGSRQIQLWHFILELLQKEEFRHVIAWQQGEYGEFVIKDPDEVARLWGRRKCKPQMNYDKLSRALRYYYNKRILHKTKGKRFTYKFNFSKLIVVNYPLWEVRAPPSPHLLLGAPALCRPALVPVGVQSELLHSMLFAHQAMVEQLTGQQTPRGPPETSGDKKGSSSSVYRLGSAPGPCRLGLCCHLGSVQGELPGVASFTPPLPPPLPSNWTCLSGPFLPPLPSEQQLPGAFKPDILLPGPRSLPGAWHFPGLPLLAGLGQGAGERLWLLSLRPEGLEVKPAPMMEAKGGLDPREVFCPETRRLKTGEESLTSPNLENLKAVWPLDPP
# Method in brief: as §1
# ETS2 = target: T8, ETS2 (Homo sapiens, UniProt P15036 1-469); conditions: protein: recombinant; tags: N-terminal GST; dsDNA, one strand shown
# T8 sequence: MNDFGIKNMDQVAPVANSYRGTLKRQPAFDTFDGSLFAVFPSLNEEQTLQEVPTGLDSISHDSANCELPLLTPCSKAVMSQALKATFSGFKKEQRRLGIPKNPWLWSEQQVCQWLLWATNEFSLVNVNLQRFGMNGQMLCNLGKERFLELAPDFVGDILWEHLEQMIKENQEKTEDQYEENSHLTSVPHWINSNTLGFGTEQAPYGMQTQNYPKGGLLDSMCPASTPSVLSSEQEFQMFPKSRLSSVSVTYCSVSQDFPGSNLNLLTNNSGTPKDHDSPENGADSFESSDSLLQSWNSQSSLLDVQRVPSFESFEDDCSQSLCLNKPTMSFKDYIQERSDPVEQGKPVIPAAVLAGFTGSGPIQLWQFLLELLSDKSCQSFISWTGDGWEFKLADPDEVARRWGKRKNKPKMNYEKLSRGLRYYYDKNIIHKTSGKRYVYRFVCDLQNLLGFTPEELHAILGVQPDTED
# Method in brief: as §1
# SPDEF = target: T9, SPDEF (Homo sapiens, UniProt O95238 1-335); conditions: protein: recombinant; tags: N-terminal GST; dsDNA, one strand shown
# T9 sequence: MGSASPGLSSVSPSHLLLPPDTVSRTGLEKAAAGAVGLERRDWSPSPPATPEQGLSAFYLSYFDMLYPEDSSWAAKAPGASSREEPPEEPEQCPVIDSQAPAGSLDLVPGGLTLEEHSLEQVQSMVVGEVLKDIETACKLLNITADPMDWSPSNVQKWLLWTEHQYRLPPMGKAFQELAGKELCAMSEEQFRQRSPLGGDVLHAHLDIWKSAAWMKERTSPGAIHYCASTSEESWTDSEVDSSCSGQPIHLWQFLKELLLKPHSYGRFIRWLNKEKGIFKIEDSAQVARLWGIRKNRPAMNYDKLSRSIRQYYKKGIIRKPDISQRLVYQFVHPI
# Method in brief: as §1
# ETV7 = target: T10, ETV7 (Homo sapiens, UniProt Q9Y603 1-341); conditions: protein: recombinant; tags: N-terminal GST; dsDNA, one strand shown
# T10 sequence: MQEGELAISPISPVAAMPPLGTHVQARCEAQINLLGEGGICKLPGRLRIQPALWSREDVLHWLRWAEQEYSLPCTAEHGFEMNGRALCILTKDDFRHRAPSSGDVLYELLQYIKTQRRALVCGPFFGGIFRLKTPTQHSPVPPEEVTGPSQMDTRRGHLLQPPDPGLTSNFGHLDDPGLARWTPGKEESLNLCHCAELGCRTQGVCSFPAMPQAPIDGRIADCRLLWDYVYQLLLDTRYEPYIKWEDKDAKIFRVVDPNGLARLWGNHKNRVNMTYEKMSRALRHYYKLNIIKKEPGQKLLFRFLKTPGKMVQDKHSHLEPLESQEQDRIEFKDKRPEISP
# Method in brief: as §1
# ELF5 = target: T11, ELF5 (Homo sapiens, UniProt Q9UKW6-2 1-255); conditions: protein: recombinant; tags: N-terminal GST; dsDNA, one strand shown
# T11 sequence: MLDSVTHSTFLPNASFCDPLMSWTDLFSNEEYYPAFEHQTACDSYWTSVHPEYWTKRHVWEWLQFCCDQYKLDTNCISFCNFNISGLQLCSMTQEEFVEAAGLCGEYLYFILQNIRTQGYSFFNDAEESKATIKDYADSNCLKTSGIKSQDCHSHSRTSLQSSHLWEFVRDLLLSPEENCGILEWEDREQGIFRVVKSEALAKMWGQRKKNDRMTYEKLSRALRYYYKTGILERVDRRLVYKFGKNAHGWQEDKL
# Method in brief: as §1
# ETV3 = target: T12, ETV3 (Homo sapiens, UniProt P41162-2 1-143); conditions: protein: recombinant; tags: N-terminal GST; dsDNA, one strand shown
# T12 sequence: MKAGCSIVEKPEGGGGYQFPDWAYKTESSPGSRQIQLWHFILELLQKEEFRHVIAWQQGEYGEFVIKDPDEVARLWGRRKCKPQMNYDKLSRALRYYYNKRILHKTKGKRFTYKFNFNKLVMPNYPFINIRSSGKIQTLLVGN
# Method in brief: as §1
# ETV6 = ETV6 (Homo sapiens, UniProt P41212 1-452); conditions: protein: recombinant; tags: N-terminal GST; dsDNA, one strand shown
# Chain of ETV6 (P41212 whole entry): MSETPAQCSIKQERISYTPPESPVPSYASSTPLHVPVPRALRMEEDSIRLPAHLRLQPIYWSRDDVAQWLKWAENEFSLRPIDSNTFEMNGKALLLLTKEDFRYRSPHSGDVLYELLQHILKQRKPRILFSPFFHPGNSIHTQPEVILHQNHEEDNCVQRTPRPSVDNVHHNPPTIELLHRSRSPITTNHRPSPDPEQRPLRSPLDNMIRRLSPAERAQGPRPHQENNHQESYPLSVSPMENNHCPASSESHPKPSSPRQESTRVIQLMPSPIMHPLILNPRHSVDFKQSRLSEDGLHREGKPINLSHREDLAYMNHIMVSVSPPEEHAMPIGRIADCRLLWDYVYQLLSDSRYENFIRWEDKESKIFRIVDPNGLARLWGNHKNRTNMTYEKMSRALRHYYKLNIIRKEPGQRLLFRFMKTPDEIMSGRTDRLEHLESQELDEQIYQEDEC
# Method in brief: as §1
sequence,measurement,setting,value
TTAACC,binding signal,FEV,"1.29 fold enrichment (6-mer frequency, TF over GST control)"
same,binding signal,ETV5,"1.22 fold enrichment (6-mer frequency, TF over GST control)"
same,binding signal,HSF1,"1.8 fold enrichment (6-mer frequency, TF over GST control)"
same,binding signal,SPIC,"1.26 fold enrichment (6-mer frequency, TF over GST control)"
same,binding signal,ELF4,"1.32 fold enrichment (6-mer frequency, TF over GST control)"
same,binding signal,ELK4,"1.31 fold enrichment (6-mer frequency, TF over GST control)"
same,binding signal,ETV2,"1.36 fold enrichment (6-mer frequency, TF over GST control)"
same,binding signal,ELF3,"1.27 fold enrichment (6-mer frequency, TF over GST control)"
same,binding signal,CRX,"2.67 fold enrichment (6-mer frequency, TF over GST control)"
same,binding signal,ETV1,"1.28 fold enrichment (6-mer frequency, TF over GST control)"
same,binding signal,ERF,"1.23 fold enrichment (6-mer frequency, TF over GST control)"
same,binding signal,ETV3L,"1.32 fold enrichment (6-mer frequency, TF over GST control)"
same,binding signal,ETS2,"1.29 fold enrichment (6-mer frequency, TF over GST control)"
same,binding signal,SPDEF,"1.35 fold enrichment (6-mer frequency, TF over GST control)"
same,binding signal,ETV7,"1.23 fold enrichment (6-mer frequency, TF over GST control)"
same,binding signal,ELF5,"1.28 fold enrichment (6-mer frequency, TF over GST control)"
same,binding signal,ETV3,"1.38 fold enrichment (6-mer frequency, TF over GST control)"
same,binding signal,ETV6,"1.32 fold enrichment (6-mer frequency, TF over GST control)"
